# FMDV inh – foot and mouth disease virus antiviral activity. FMDV antiviral cell-based qHTS. Potency, µM (doses to about 57.9 µM), without a hit: at the highest dose activity change, negative = inhibition, actives largely listed as inhibitors. 1.2% of 410,000 active. AID 1159524; calls by dose curve; tested in HEK293T cells; further: read-out not given here; potency means the concentration at half of the fitted maximal effect; nearly all actives have a fitted effect of over 45% in size
# VACV Venus inh – inhibitors of vaccinia virus (Venus reporter); Vaccinia virus Venus reporter expression, fluorescence; Potency, µM (top dose mostly 36.5 µM), for inactives: top-dose activity change, negative = inhibition, hits mostly inhibitors; 0.46% of 330,000 active; calls by dose curve; tested in A549 cells; further: potency means the concentration at half of the fitted maximal effect; nearly all actives have a fitted effect of over 30% in size
# Vaccinia mCherry – vaccinia inhibition (mCherry reporter); Vaccinia virus mCherry reporter infection, fluorescence; Potency, µM (highest dose often 36.5 µM), for the others: at the highest dose activity change, negative = inhibition, actives largely listed as inhibitors; 0.63% of 310,000 active; AID 720579; calls by dose curve; tested in A549 cells; further: potency means the concentration at half of the fitted maximal effect; nearly all actives have a fitted effect of over 35% in size
# HCV inhibitor – HCV inhibition; Huh7.5.1 HCVcc-Cre infection, luciferase reporter, 44 h; Potency, µM (doses to about 41.8 µM), for inactives: at the top dose activity change, negative = inhibition, usual class: inhibitors; 3.4% of 340,000 active; AID 651820; further: potency means the concentration at half of the fitted maximal effect
#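 HCVcc-Cre virus at an moi near 0.5 was added right after compound to cells cultured 4 h from seeding (1,000 cells/well). Luciferase activity was determined 44 h later, 15 min after substrate addition at RT.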
# HCMV antiviral – blocks human cytomegalovirus replication | AID 1259415 | HFF cells, HCMV-luciferase reporter, 72 h; active compounds read low | activity change, negative = inhibition, % at 57.5 µM | 4.5% of 410,000 active; in the data active means activity change below about -60%; inconclusive means no clear call, values can overlap the other calls; inactive means above about -39%
#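 Luciferase read-out from HCMV-luciferase-infected HFFs (MOI 1 PFU/cell) 72 h post infection at 37C; compounds added after 16 h cell attachment; activity normalized between buffer-only basal and Salinomycin (10uM) inhibitor controls.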
# FBPA Giardia inh – Giardia lamblia aldolase inhibition; A8B2U2; purified Giardia FBPA; Potency, µM (doses to about 59.6 µM), for inactives: top-dose activity, negative = inhibition, most hits filed as inhibitors; 0.71% of 290,000 active; AID 2451; further: potency means the concentration at half of the fitted maximal effect; nearly all actives have a fitted effect of over 55% in size
# Target sequence (A8B2U2 whole entry, looked up): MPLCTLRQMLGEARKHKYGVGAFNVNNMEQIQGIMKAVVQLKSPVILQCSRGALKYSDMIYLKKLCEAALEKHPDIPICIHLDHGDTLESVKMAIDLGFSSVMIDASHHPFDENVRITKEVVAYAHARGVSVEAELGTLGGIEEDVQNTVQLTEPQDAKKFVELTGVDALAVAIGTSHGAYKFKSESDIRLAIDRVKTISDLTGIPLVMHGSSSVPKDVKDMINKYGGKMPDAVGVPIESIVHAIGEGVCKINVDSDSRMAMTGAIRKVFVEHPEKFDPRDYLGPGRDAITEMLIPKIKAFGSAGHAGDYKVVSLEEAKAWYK
#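 Giardia FBPA (40 nM reagent) was preincubated 10 min at RT with compound (up to 57.5 uM final), then substrate plus GAPDH/TPI/NAD/arsenate coupling system with diaphorase/resazurin was added; resorufin fluorescence (525/598 nm) was read after 20 min.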
# Starred values were filed as active, the others as inactive; i = inactive; ? = inconclusive; . = not tested or not shown; + = active, no number; [ ] = remark or other dose. In the library only some 7.5% were active in any assay of this set; here they are far more common. Unless noted, the call rests on the fitted dose curve; in most records, active means well fitted curve in the direction sought with a large enough effect; inconclusive means small, poorly fitted or top-dose-only effect, or another doubt; inactive means no such curve, though single readings can be large; an effect the other way counts as inactive or inconclusive. On the % scale 0 is the no-effect control and ±100 the full control effect.
SMILES,FMDV inh,VACV Venus inh,Vaccinia mCherry,HCV inhibitor,HCMV antiviral,FBPA Giardia inh
COc1ccc(OC)c2c1sc(=NC(=O)c1ccco1)n2C,-23.2%,-0.6%,-8.9%,7.94µM*,-5.9,-0.4%
COc1cc2c(cc1NC(=O)CSc1ccc(Cl)cc1)oc1ccccc12,2.7%,-15.4%,-0.9%,10µM*,-26.8,4.6%
CCCCCCCCN1C(=O)[C@@H](CC(=O)NCCCCc2ccccc2)C[C@@]2(C(=O)OC)C1=C[C@H](C(C)(C)C)O[C@@H]2C,.,.,.,.,-30.4,.
CC(C)c1ccc(NC(=O)N2CCN(c3ccc(Cl)c(Cl)c3)CC2)cc1,?,-11.7%,-18.8%,.,-79.3*,.
O=C(Cn1cc(C(=O)C2CCCCC2)c2ccccc21)Nc1ccccc1Cl,-24.9%,-14.2%,-7.5%,.,-14.1,.
Cc1cc(C(=O)CSc2nnnn2-c2ccc(O)cc2)c(C)n1Cc1ccc2c(c1)OCO2,?,.,.,?,-4.6,-0.1%
Cc1cccc(CCNC(=O)c2cc3ccccn3n2)c1,38.9%,-4.0%,-1.3%,.,64.6,.
C=CC[C@@H]1C=C[C@H](O/N=C(\C)CCN2CCCc3nc(C)c(C)cc32)[C@H](CO)O1,.,.,.,.,.,2.0%[12.9 µM]
COc1cc(OC)cc(-c2nnc(NC(=O)CCS(=O)(=O)c3ccccc3)o2)c1,-14.0%,?,6.31µM*,10.8%[8.37 µM],-6.1,.
O=C(COc1ccc(Br)cc1Cl)NC1CCN(Cc2ccccc2)CC1,-22.1%,-0.4%,?,11.2µM*,8.0,.
Cc1ccc2cc3cc(C(=O)NCCCN4CCCC4)oc3nc2c1,-18.9%,.,.,14.1µM*,?,-0.3%
COc1ccccc1/C=C/c1cncc(/C=C/c2ccccc2OC)c1,.,-21.7%,?,.,.,.
Cc1cccc(C(=O)NC(=S)NNC(=O)c2ccc(Cl)cc2)c1,?,?,-3.9%,?,-83.8*,?
COC(=O)C1=C(c2ccc(OC)cc2)OC(=O)C1(C)C,-14.0%,-18.6%,i,11.2%,-7.4,3.4%
CCC(=O)n1nc(NCc2ccccc2OC)nc1NCc1ccccc1OC,?,-25.2%,.,11.2µM*,-0.3,-4.8%
O=C(Cn1cc(S(=O)(=O)Cc2ccccc2F)c2ccccc21)NCc1ccccc1Cl,5.3%,-0.4%,-12.0%,.,0.0,.
C1=Cc2ccccc2/C1=C\c1cccc(/C=C2\C=Cc3ccccc32)c1,.,-20.1%,-3.1%,.,.,.
Cc1cccc(NC(=O)Cn2cc(C(=O)C3CCCCC3)c3ccccc32)c1C,?,-18.4%[7.34 µM],-22.0%[7.34 µM],.,-92.6*,.
COc1cccc2sc(N(C)c3ccccc3)nc12,-2.9%,.,.,25.1µM*,38.4,-8.6%
Nc1ncnc2c1ccn2[C@@H]1O[C@H](CO)[C@@H](O)[C@H]1O,?,1.78µM*,1.41µM*,35.5µM*,-106.3*,7.7%
O=C(c1ccccc1Cl)N1N=C(c2ccc(Br)cc2)CC1c1nc2ccccc2[nH]1 (stereo not given),-2.0%,-27.2%,?,11.2µM*,-10.1,0.5%
CC(C)(C)NC(=O)C(c1ccco1)N(C(=O)Cn1nnc(-c2ccc(F)cc2)n1)c1cccc(F)c1 (stereo not given),11.9%,-11.6%,i,?,12.6,-6.6%
O=C(O)c1cccc(C(=O)O)n1,.,.,.,.,.,28.2µM*
COc1ccc(C(=O)NC(=S)NNC(=O)c2ccc(NC(=O)C(C)C)cc2)cc1,-3.1%,-1.7%,-4.7%,15.8µM*,-0.2,?
COc1ccc(-c2oc3ccccc3c(=O)c2OC(=O)c2ccc(C)cc2)cc1,15.6%,?,.,9.6%,-74.6*,-0.7%
O=C(CN(c1cccc(Br)c1)S(=O)(=O)c1ccccc1)N/N=C/c1cc([N+](=O)[O-])ccc1O,?,-23.9%,-23.6%,?,-93.6*,.
O=C1CCC[C@H]2[C@@H](Cc3ccccc3)[C@@H](NCc3cccs3)CC[C@]23CCCN13,.,.,.,.,-10.6,.
